Screening results deposited in PubChem BioAssay by several laboratories.
tim10-1 inh: growth inhibitors of tim10-1 mutant yeast, primary screen, luminescence, uHTS; S. cerevisiae tim10-1 ts strain growth, BacTiter-Glo, 24 h; inhibition, % at 20 µM; hit rate 2.2% among 330,000; AID 463190, 2010;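 active means inhibition of at least 40%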;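 further: mutant grown at 25 °C; 0% = DMSO wells with yeast and 100% = wells holding no yeast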
NLRP3 yeast inh: NALP3 inflammasome inhibitors in reconstituted yeast, primary screen, luminescence, uHTS | Yeast reconstituted NLRP3/ASC/caspase-1, beta-gal luminescence, 24 h | inhibition, % at 10 µM | hit rate 0.39% among 330,000;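 active means inhibition of 50% or more; inactive means inhibition below 50%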;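 further: plate controls were induced DMSO wells for no effect and uninduced yeast grown without galactose for full effect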
TIM10 inh: growth inhibitors of isogenic TIM10 control yeast, primary screen, counter-screen for tim10-1 yeast inhibitor project, luminescence, uHTS; inhibition, % at 10 µM; hit rate 1.4% among 330,000; AID 463195, 2010; S. cerevisiae TIM10 strain growth, BacTiter-Glo luminescence, 24 h;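 active means inhibition of 40% or more at the single tested concentration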;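 further: wild-type TIM10 isogenic control strain grown at permissive 25 °C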
V-ATPase pHluor: regulators of yeast V-ATPase proton pumping, primary screen, pHLuorin cytosolic pH fluorescence; hit rate 0.37% among 350,000; AID 504577, 2011; response, % at 10 µM; S. cerevisiae; in the data active means response mostly above about 7.3%, no sharp cut-off; inactive means mostly below about 5.4%; further: actives read high
NALP1 inh: NALP1 inflammasome inhibitors in reconstituted yeast, colorimetric, S. cerevisiae, triplicate retest; S. cerevisiae NALP1/ASC/caspase-1 growth, X-gal OD620, 72 h; inhibition, % at 10 µM; hit rate 0.61% among 280,000; in the data active means inhibition mostly above about 24%, no sharp cut-off; inactive means mostly below about 32%
tim23-1 inh: growth inhibitors of tim23-1 mutant yeast, primary screen, luminescence, uHTS; S. cerevisiae tim23-1 growth, BacTiter-Glo luminescence, 24 h; inhibition, % at 20 µM; hit rate 1.3% among 330,000; AID 463212, 2010;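 active means growth inhibition of the mutant yeast at or above 50%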;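 further: temperature-sensitive mutant grown at 25 °C; plate controls were DMSO-treated mutant yeast for no effect and medium wells lacking yeast for full effect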
tim10-1 confirm: growth inhibitors of tim10-1 mutant yeast, confirmation, single concentration, luminescence, S. cerevisiae; S. cerevisiae tim10-1 ts strain growth, BacTiter-Glo, 24 h; AID 463213, 2010; shares compounds with tim10-1 inh; inhibition, % at 20 µM; hit rate 56% among 7,400;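 active means inhibition of yeast growth at or above a set limit in either of two repeat tests at 20 µM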;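 further: tim10-1 mutant grown at permissive 25 °C to find synthetic lethal compounds; 0% = DMSO yeast wells and 100% = medium wells without yeast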
TIM10 conf: growth inhibitors of wild-type TIM10 yeast, confirmation, counter-screen for tim10-1 synthetic lethality project, single concentration, luminescence, S. cerevisiae; shares compounds with TIM10 inh; S. cerevisiae tim10 strain growth, BacTiter-Glo luminescence, 24 h; inhibition, % at 10 µM; hit rate 63% among 4,600; AID 463215, 2010;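 active means inhibition of yeast growth at or above a set limit in either of two replicates at 10 µM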;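 further: this counterscreen used the strain with wild-type TIM10; 0% = yeast with DMSO and 100% = medium wells lacking yeast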
The depositor's hits bear a star; x = not tested or not shown. An excerpt weighted towards active compounds, which were near 4.2% of everything screened.

SMILES	tim10-1 inh	NLRP3 yeast inh	TIM10 inh	V-ATPase pHluor	NALP1 inh	tim23-1 inh	tim10-1 confirm	TIM10 conf
C=CCn1c(CCc2cc(C(C)(C)C)c(O)c(C(C)(C)C)c2)n[nH]c1=S	50*	32	42*	0	-6	47	21	40*
Cc1cc(C)c(NC(=O)CS(=O)CC(=O)N2CCN(c3ccc(F)cc3)CC2)c(C)c1 (centres undefined)	-18	11	7	6	22	7	x	x
COc1cc(N=C2C(=O)N3c4c(cccc42)C(C)=CC3(C)C)cc(OC)c1	20	9	16	1	38	28	x	x
Cc1ccc(O)c(-c2cc(-c3ccccc3C)[nH]n2)c1	52*	4	66*	-5	6	-9	18	-1
O=C(Nc1ccccn1)c1ccc([N+](=O)[O-])o1	44*	13	44*	5	37	46	39*	35*
Cc1nn(-c2ccccc2)c(C)c1/C=N/n1c(-c2ccc(C(C)(C)C)cc2)n[nH]c1=S	47*	17	44*	-1	-22	46	33*	44*
CCC1C(=O)NCCN1C(=O)c1ccc(OC)c(OC2CCN(C(C)=O)CC2)c1 (centres undefined)	-18	11	-4	4	-16	-29	x	x
O=c1[nH][nH]c(-c2ccccc2)c1C=Nc1ccc(OC(F)(F)F)cc1	42*	8	41*	-1	8	47	37*	37*
CCC1CCCCN1C(=O)Cn1c(=O)n(CCCC(=O)NCc2ccco2)c(=O)c2sccc21 (centres undefined)	-7	22	13	1	1	9	x	x
COc1ccc(/C=C/c2ccc3ccccc3[n+]2C)cc1OC	14	19	8	4	-4	3	x	x
Cc1cccc(C)c1N1CCN(C(=O)N2CCCCC2)CC1	-1	9	6	0	13	12	x	x
CC(=O)c1cccc(N(C(=O)c2ccco2)C(C(=O)NC2CCCC2)c2ccccc2F)c1 (centres undefined)	18	8	-10	3	-9	10	x	x
FC(F)Sc1ccc(NC(=S)NCC2CCCCC2)cc1	71*	27	69*	-3	-24	48	60*	60*
O=C(c1cc(-c2ccc3c(c2)OCO3)on1)N1CCN(c2ccccc2)CC1	41*	30	44*	-1	-1	40	31*	41*
CCc1ccc(OCC(=O)Nc2ccc(S(=O)(=O)N3CCCC3)cc2)c(Br)c1	-2	1	-8	9	5	-4	x	x
CCc1noc(C)c1C(=O)OCC(=O)NC(=O)c1ccccc1	-20	17	-3	-1	8	11	x	x
COc1ccc(-c2cn3cc(C)ccc3n2)cc1OC	50*	17	67*	3	10	39	43*	60*
Cc1cc(C)c2sc(N(CCCN(C)C)C(=O)c3ccc(S(=O)(=O)N4CCCc5ccccc54)cc3)nc2c1	54*	22	51*	6	x	20	41*	33*
O=C(COC(=O)c1ccc([N+](=O)[O-])s1)Nc1ccc(Cl)cn1	24	15	39	4	20	-146	x	x
Cc1ccc(NC(=S)NNC(=O)C2CC2c2ccc(C)cc2)cc1 (centres undefined)	41*	2	40*	-4	-17	17	27	17
CC(C)CC(=O)NC(=S)NCCc1ccccc1	47*	19	46*	-1	15	35	22	15
O=C(O)CCCNC(=O)CCCn1nnc2ccccc2c1=O	-11	20	4	-1	-20	5	x	x
CCOC(=O)c1ccc(NC(=O)CC2Sc3ncnn3C2=O)cc1 (centres undefined)	61*	34	75*	-3	93*	25	58*	58*
Cc1nc(N2CCN(C(=O)c3ccco3)CC2)[nH]c(=O)c1C	4	8	2	-3	8	15	x	x
Cc1ccccc1NC1=C/C(=N\S(=O)(=O)c2cccs2)c2ccccc2C1=O	82*	16	67*	1	-9	23	77*	54*
